# Assay results taken from PubChem BioAssay AID652067 (The Scripps Research Institute Molecular Screening Center, 2013).
# About 5,400 (1.5%) of roughly 370,000 compounds were called active. The sample as a whole holds a higher share of actives than the screen did. Unmarked numbers belong to inactive results.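 How the source made its calls: active means activation above the mean of all tested compounds plus 3 SD (cut at about 5.5% in these data); inactive means the rest.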
# Tested on: DAF-12 nuclear receptor (Haemonchus contortus)
# Assay: H. contortus DAF-12 nuclear receptor activators, primary screen, cell-based, luminescence, HEK293, lit1-tk-luc reporter (AID 652067);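 further: 100% = response to 3 µM Δ7-dafachronic acid high control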
# Conditions: HEK293 hcDAF-12 lit1-tk-luc reporter, at 6.8 µM, hits give high values, 0% DMSO, 100% Δ7-dafachronic acid
row,SMILES,activation
1,COc1ccc(C2CC=C(C(=O)O)C(c3ccccc3F)N2S(=O)(=O)c2ccc(C)cc2)cc1OC (stereo not given),-1.61%
2,Cc1ccccc1CN1CCCCC(NC(=O)c2cccc(C#N)c2)C1=O (stereo not given),-2.63%
3,Cc1cc2ncn(CCCCOc3ccccc3)c2cc1C,-1.91%
4,CC(=O)OCCN1CCCC12CCC(c1ccccc1)CC2 (stereo not given),-0.23%
5,C=CCN1C(=O)[C@@H](CC(=O)NCC2CCCCC2)[C@]2(C(=O)OC)CCCCC=C12,-1.65%
6,COc1ccccc1CCn1cnc(-c2ccccc2)c1C(C)C,0.67%
7,CCOC(=O)[C@]12CCCCC/C=C\1N(Cc1ccc(OC)cc1)C(=O)[C@H]2CC(=O)NCc1ccc(C)o1,-1.63%
8,CC[C@H](NC(=O)[C@H](Cc1ccccc1)NC(=O)[C@H]1O[C@@H](n2cnc3c(=O)[nH]c(N)nc32)[C@H](O)[C@@H]1O)c1ccccc1,-0.3%
9,O=C(CSc1nnc(COc2ccccc2)n1Cc1ccco1)c1ccc2ccccc2c1,-2.67%
10,COc1ccc2nc(-c3ccccn3)ccc2c1,8.16% (active)
11,CCn1c(NC(=O)c2nn(C)cc2Br)nc2ccccc21,-2.93%
12,COc1ccccc1NC(=O)c1c(Br)cnn1C,-1.66%
13,C=CC1=CCN(S(=O)(=O)C(C)(C)C)[C@@H]1CCO,-0.05%
14,C=CCn1c(CCNC(=O)c2cccs2)n[nH]c1=S,1.16%
15,COC(=O)[C@]12C[C@H](CC(=O)NCc3ccccc3)C(=O)N(CCc3ccc(OC)c(OC)c3)C1=C[C@H](C(C)(C)C)O[C@@H]2C,-2.1%
16,COC(=O)[C@]12C[C@H](CC(=O)N3CCN(C(=O)C4CC4)CC3)C(=O)N(CCC3=CCCCC3)C1=C[C@H](C(C)C)O[C@@H]2C1CC1,-1.23%
17,COc1ccc(CNS(=O)(=O)c2cc(Br)ccc2Br)cc1,-0.97%
18,Cc1ccc(/C=N/NC(=O)c2sccc2OCc2ccc(F)cc2)cc1,0.06%
19,COc1ccc(-c2cc3n(n2)CCc2nc4ccccc4n2-3)cc1,2.18%
20,COc1ccccc1C(=O)CSc1nnc(-c2ccccn2)n1-c1ccccc1,-3.35%
21,Cc1c(C=O)c2ccccc2n1CC(=O)O,9.3% (active)
22,COc1cccc(N2CCN(CC(=O)N(C)Cc3ccc(F)cc3)CC2)c1,-2.02%
23,O=C(COC(=O)c1ccccn1)NNC(=O)c1ccc([N+](=O)[O-])cc1,1.23%

row,SMILES,activation
1,O=C(Nc1cccc(C(=O)O)c1)/C(=C\c1ccccc1)NC(=O)c1ccc(Br)o1,-0.49%
2,CN(C(=O)COc1ncnc2c1cnn2-c1ccccc1)C1CCCCC1,-0.54%
3,C=CCn1c(=NC(=O)c2ccc(S(=O)(=O)N3CCCC3)cc2)sc2cc(NC(C)=O)ccc21,-1.46%
4,Oc1ccc(Cl)cc1/C=N/c1nc2ccccc2[nH]1,5.95% (active)
5,O=C(NCc1ccco1)C1CCCN1S(=O)(=O)c1ccccc1C(F)(F)F (stereo not given),-2.37%
6,COc1ccc(-c2ccccc2C2Cc3nnccc3CN2C(=O)Nc2ccccc2)cc1 (stereo not given),-1.19%
7,Brc1ccc2nc(N3CCCC3)sc2c1,9.08% (active)
8,Nc1nc2c(ncn2[C@@H]2O[C@H](C(=O)N[C@@H](Cc3ccccc3)C(=O)NCc3ccccc3)[C@@H](O)[C@H]2O)c(=O)[nH]1,1.55%
9,Nc1ccc2[nH]c(=S)sc2c1,7.75% (active)
10,CNc1ccc([N+](=O)[O-])cc1C(=O)O,-0.16%
11,CS(=O)(=O)N(Cc1ccccc1Cl)c1ccc(C(=O)NCc2cccnc2)cc1,-2.13%
12,CCCCCN1CCCCC(NC(=O)C(C)CCC)C1=O (stereo not given),0.16%
13,COCCNC(=O)c1ccccc1-c1nc(-c2ccccc2Cl)no1,2.6%
14,CCN(CC)CCn1c(/N=C/c2cc(Br)ccc2O)nc2ccccc21,6.13% (active)
15,Cn1c(=NC(=O)c2cnccn2)sc2ccccc21,3.28%
16,COc1ccc(CNC(=O)c2ccc3oc(C(C)C)nc3c2)cc1,6.74% (active)
17,O=C(Nc1ccc2ccccc2c1)Nc1ccc2snnc2c1,-0.5%
18,Cc1cc(C)c(/C=C2\C(=O)Nc3ccccc32)[nH]1,6.61% (active)
19,CCOc1ccc(NC(=O)CSc2ncnc3c2sc2ccccc23)cc1,2.39%
20,COC(=O)c1cc2c(N)c(C(=O)c3ccc(Cl)cc3)sc2nc1C(OC)OC,0.3%
21,Cn1cnc(C(F)(F)F)c1-c1ccc([N+](=O)[O-])cc1,-1.54%
22,CC(OC(=O)Cc1ccc(F)cc1)C(=O)N1CCc2ccccc21 (stereo not given),-0.21%
23,COC(=O)C1=C(C)N(Cc2ccccc2C(F)(F)F)C(=NCc2ccc(OC)cc2)NC1c1cccc(C(F)(F)F)c1 (stereo not given),0.01%

row,SMILES,activation
1,O=C1CC[C@@]23CCCN2C(=O)CCC[C@H]3[C@H]1Cc1ccccc1,-0.12%
2,Nc1ncnc2c1ncn2[C@@H]1O[C@H](C(=O)N[C@@H](CCc2ccccc2)C(=O)NCC(=O)N2CCOCC2)[C@@H](O)[C@H]1O,-0.25%
3,C/C(=N/NC(=O)c1ccc(Br)o1)c1ccc(C)o1,8.8% (active)
4,Cc1ccc(C)c(C(C)NC(=O)C2CCCO2)c1 (stereo not given),-1.93%
5,CC1CCN(C(=O)c2ncn3c2C(=O)N[C@@H](C)C3)CC1,-0.73%
6,C=CCN1C(=O)[C@@H](CC(=O)N2CCN(C(=O)OCC)CC2)[C@]2(C(=O)OCC)CCCCC/C=C/12,0.11%
7,CCCOc1ccc(C(=O)NCCc2ccccc2)cc1,7.01% (active)
8,O=C(CSCc1ccccc1)N1CCc2ccccc21,6.78% (active)
9,Cc1c(C(N)=O)sc2ncn(CCOc3ccccc3)c(=O)c12,-0.81%
10,O=C(C1CCCN1S(=O)(=O)c1ccccc1)N1CCc2ccccc2C1 (stereo not given),-0.91%
11,Cc1cc(NS(=O)(=O)c2ccc(NC(=O)CSc3nnc(SCc4ccc(F)cc4)s3)cc2)nc(C)n1,0.88%
12,Cc1ccc(C)c(CN2CCC(CNC(=O)C3CCCN(c4ncnc5c4nc4n5CCCCC4)C3)CC2)c1 (stereo not given),-1.74%
13,Cc1ccc(-n2c(SCC(=O)Nc3cccc4ccccc34)nnc2-c2ccco2)cc1,-2.24%
14,COc1ccc(C(=O)Nc2sc(C)c(C)c2CN2CCOCC2)cc1,7.53% (active)
15,COc1cc(Cl)ccc1OCc1cc(C(=O)N2CC[C@@H]3CCCC[C@H]3C2)no1,1.66%
16,C/C(=N\c1nc2ccccc2n1C)c1cc(Cl)ccc1O,4.18%
17,Cc1ccc2cc(/C=N/Nc3ccc(C(=O)O)cc3)c(Cl)nc2c1,10.2% (active)
18,COc1ccccc1S(=O)(=O)c1c(C)cc(C)[nH]c1=O,0.35%
19,COc1cccc(CC(=O)N2CCN(C(=O)C(=O)c3cccc(C(F)(F)F)c3)CC2)c1,1.16%
20,Cc1nn(CCOc2ccccc2)c(=O)n1-c1ccccc1F,6.6% (active)
21,COC(=O)c1cc2c(c3c4cc(F)ccc4n(S(=O)(=O)c4ccccc4)c13)C(=O)N(Cc1ccccc1OC)C2,0.96%
22,CCOc1cccc(/C=C/c2ccc3ccccc3n2)c1OC(C)=O,6.5% (active)
23,O=C(CC1SCCNC1=O)Nc1ccc(Cl)cc1 (stereo not given),1.04%

row,SMILES,activation
1,Cc1nn(C(=O)c2ccoc2C)c(N)c1-c1ccccc1,12.4% (active)
2,COC(=O)c1c(-c2ccc(OC)cc2)c2c(c3c4ccccc4n(S(=O)(=O)c4ccc(C)cc4)c13)C(=O)N(C)C2,1.29%
3,O=C(Cn1cnc([N+](=O)[O-])n1)NCCc1ccccc1,1.32%
4,CCCCCCN1CCS(=O)(=O)N(Cc2ccc(C(F)(F)F)cc2)C(C(=O)OC)C1 (stereo not given),-2.04%
5,O=[N+]([O-])c1ccc2c(c1)C(O)n1nc(-c3ccccc3)nc1S2 (stereo not given),0.58%
6,CCCCNc1cccc2c1S(=O)(=O)N[C@@H](C)CO2,2.03%
7,Cc1ccc(-n2c(SCC(=O)Nc3ccc(S(=O)(=O)Nc4nccs4)cc3)nnc2-c2ccccn2)cc1,-0.18%
8,Cc1cccc(Nc2nnc(SCC(=O)c3c(N)n(C4CC4)c(=O)[nH]c3=O)s2)c1C,-1.19%
9,CCS(=O)(=O)c1ccc(-c2cccc(NC(=O)c3ccc(Br)o3)c2)nn1,1.53%
10,NNc1nc2c(Cl)cccc2s1,10% (active)
11,CN(Cc1ccccc1)C(=O)COC(=O)/C=C/c1ccc2c(c1)OCO2,-1.03%
12,CC(=O)Nc1cccc(C(=O)OCC(=O)NCc2cc(C)c(O)c(C)c2)c1,1.87%
13,Fc1ccccc1/C=N/Nc1cc(N2CCCCC2)ncn1,5.99% (active)
14,CC(=O)Nc1ccc(NC(=O)COc2ccccc2C(=O)Nc2cccc(Cl)c2Cl)cc1,5.68% (active)
15,O=C(Cn1c(-c2ccc(Cl)cc2)noc1=O)N1CCN(c2ccccc2F)CC1,-0.55%
16,COc1ccc(Cn2cc(COC(=O)N(C)Cc3ccccc3)nn2)cc1,-0.59%
17,COc1ccc(CSc2nnc(-c3cccc(C)c3)n2C)cc1,-3.02%
18,C=CCC[C@@H](Cc1ccc(F)cc1)C(=O)OC[C@H](Cc1c[nH]c2ccccc12)NC(=O)[C@@H](CC=C)CC(=O)N(CCO)Cc1ccccc1,-2.25%
19,CCCn1c(C)cc(C(=O)COC(=O)c2c(C)nn(-c3ccccc3)c2C)c1C,-1.95%
20,COc1cccc(-c2cc3nc(NCCOc4ccccc4Cl)n(C)c(=O)c3s2)c1,-0.41%
21,CCOc1ccc2nc(C(=O)N3CCCC(C)C3)sc2c1 (stereo not given),7.97% (active)
